TRAIL sens C8: caspase-8 TRAIL sensitization; 1% of 360,000 active; NB7+C8 cells + TRAIL, ATPlite viability luminescence; AID 624354; inhibition (viability loss, TRAIL sensitization), % at 10 µM;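 active = compounds causing at least 50% loss of cell viability in the single-dose screen, relative to plate controls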
SENP8 block-1: SENP8 (human) protease inhibition | recombinant SENP8, Nedd8 substrate fluorescence | Q96LD8 | 0.64% of 360,000 active | AID 602440 | inhibition, % at 20 µM; in the data active = inhibition mostly above about 40%, no sharp cut-off; inactive = mostly below about 27%
SENP6 block: blocks the human protease SENP6. inhibition, % at 10 µM. Q9GZR1. 1.8% of 330,000 active. Recombinant SENP6 catalytic domain, aminoluciferin luminescence;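 active = inhibition above about 50% at the single tested dose, limit read from the data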;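 note: plate controls were DMSO wells with enzyme for no effect and DMSO wells lacking enzyme for full effect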
Target sequence (Q9GZR1 628-1112 limits assumed): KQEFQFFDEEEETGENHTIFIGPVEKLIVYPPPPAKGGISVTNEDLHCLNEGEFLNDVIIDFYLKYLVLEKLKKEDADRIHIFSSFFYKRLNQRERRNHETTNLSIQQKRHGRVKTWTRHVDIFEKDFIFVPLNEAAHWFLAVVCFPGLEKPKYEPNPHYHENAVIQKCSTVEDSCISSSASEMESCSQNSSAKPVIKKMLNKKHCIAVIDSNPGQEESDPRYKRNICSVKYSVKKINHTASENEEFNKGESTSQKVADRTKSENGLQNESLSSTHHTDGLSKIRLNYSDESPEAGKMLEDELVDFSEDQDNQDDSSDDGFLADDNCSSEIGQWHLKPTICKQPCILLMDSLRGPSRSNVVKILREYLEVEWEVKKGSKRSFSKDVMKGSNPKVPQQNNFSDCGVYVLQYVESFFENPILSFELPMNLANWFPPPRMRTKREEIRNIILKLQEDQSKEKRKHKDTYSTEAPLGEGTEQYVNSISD
SENP8 block-2: SENP8 protease inhibition. purified SENP8, Z-RLRGG-aminoluciferin cleavage, luminescence. inhibition, % at 10 µM. 1.2% of 330,000 active; in the data active = inhibition above about 50%
PPC-1+TRAIL kill: kills PPC-1 cancer cells in the presence of TRAIL. PPC-1 cells + TRAIL, ATPLite viability luminescence. cell killing (% activity), % at 4 µM or 5 µM. 0.41% of 220,000 active. AID 1443;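 active = cell killing above 50% in the first pass at 4 µM, then a duplicate retest at 5 µM averaging 50% or more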;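 note: plate controls were cells with TRAIL plus DMSO for no effect and medium-only wells lacking cells for full effect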
SENP7 block: inhibitors of human SENP7 protease. Q9BQF6. recombinant SENP7, Z-RLRGG-aminoluciferin luminescence, 40 min. inhibition, % at 5 µM. 1.5% of 330,000 active. AID 434973;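 active = inhibition above about 50% at the single test dose, limit read from the data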;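 note: plate controls were DMSO with enzyme for no effect and no enzyme buffer wells for full effect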
SENP8 conf: human SENP8 inhibition, confirmed; AID 488912; 40% of 6,200 active; Recombinant SENP8, Z-RLRGG-aminoluciferin luminescence, 60 min; inhibition, % at 12.5 µM; shares compounds with SENP7 block;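 active = mean inhibition across replicates above about 50%, limit read from the data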
SENP6 confirm: confirmation of human SENP6 protease inhibitors | shares compounds with SENP7 block | inhibition, % at 12.5 µM | 58% of 6,200 active | recombinant SENP6, Z-RLRGG-aminoluciferin luminescence
SENP7 confirm: human SENP7 inhibition, confirmed; shares compounds with SENP7 block; inhibition, % at 12.5 µM; recombinant SENP7, Z-RLRGG-aminoluciferin luminescence, 40 min; 69% of 6,200 active; AID 488917
Casp3 SENP sel: selectivity test for SENP inhibitors: human caspase-3 inhibition; inhibition, % at 12.5 µM; purified caspase-3, Z-DEVD-aminoluciferin luminescence, 60 min; shares compounds with SENP7 block; 60% of 6,200 active;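 active = mean inhibition above about 50%, limit read from the data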;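 note: plate controls were enzyme with DMSO for no effect and wells without caspase-3 for full effect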
Luc interf: luminescence interference (SENP counter-screen) | shares compounds with SENP7 block | Pre-incubated SENP8/Z-RLRGG-aminoluciferin, luciferase luminescence interference | inhibition, % at 12.5 µM | 39% of 6,200 active | AID 488919;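 active = mean inhibition above about 50% when retested at one dose, limit read from the data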;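 note: plate controls were DMSO wells with completed reaction for no effect and substrate without enzyme for full effect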
* marks the source's active call; other numbers are inactive results; i = inactive; . = not tested or not shown. Rows were chosen to be rich in hits. Some 3% of all compounds tested hit in one or more screens of this group.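 Rule for the calls, unless noted: active = mean inhibition above about 50% in the one-dose retest (limit read from the data); inactive = the rest.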

SMILES | TRAIL sens C8 | SENP8 block-1 | SENP6 block | SENP8 block-2 | PPC-1+TRAIL kill | SENP7 block | SENP8 conf | SENP6 confirm | SENP7 confirm | Casp3 SENP sel | Luc interf
C[C@]12CC[C@H]3[C@@H](CCC4=CC(=O)CC[C@@H]43)[C@@H]1CC[C@@H]2O | -2.0 | -0.7 | 14.3 | 8.1 | . | -7.2 | . | . | . | . | .
CCc1c(-c2ccccc2)nc2ccccc2c1C(=O)N1CCC2(CC1)OCCO2 | 2.7 | 4.0 | 21.3 | 4.8 | . | -1.5 | . | . | . | . | .
O=C(O)CC1OCC=C2CN3CCC45c6ccccc6NC4C1C2CC35 (stereo not drawn) | -5.0 | 10.4 | -10.3 | -6.2 | 0.0 | 6.7 | . | . | . | . | .
COC(=O)C1=C(c2ccc(-c3ccccc3)c(F)c2)C[C@@H]2CC[C@H]1N2C(=O)NCCOc1ccccc1 | 7.5 | 13.6 | 4.8 | -3.1 | . | -4.5 | . | . | . | . | .
CCOC(=O)c1ccc(NC(=O)c2c(O)[nH]c(=O)[nH]c2=O)cc1 | 5.6 | 18.0 | 82.9* | 66.2* | -5.3 | 71.9* | 30.4 | 19.4 | 36.4 | 21.4 | 21.8
CCCCNC(=O)c1c(N)n(CCCOC)c2nc3ccccc3nc12 | 10.5 | -276.8 | 88.6* | 85.9* | 22.7 | 48.9 | 18.7 | 49.0 | 17.6 | 0.3 | -7.4
CS(=O)(=O)c1ccc(C2=C(CNC(=O)c3nccs3)[C@H]3CC[C@@H](C2)N3Cc2ccccc2)cc1 | -10.2 | 15.6 | . | . | . | . | . | . | . | . | .
CCC(C)N1C(=O)NC(=O)C2(Cc3c(ccc4ccccc34)N(C)C2)C1=O (stereo not drawn) | 11.2 | -27.6 | 75.6* | 10.7 | 2.0 | 15.6 | -20.1 | -6.7 | -6.1 | -6.1 | -6.2
Cc1ccc(NC(=O)c2snnc2C)cc1Cl | -5.7 | 10.9 | 64.8* | 32.6 | -7.2 | 60.2* | 49.1 | 48.0 | 82.8* | 63.5* | 61.3*
CCCCc1cc(=O)oc2cc(OCC(=O)N3C[C@H]4C[C@@H](C3)c3cccc(=O)n3C4)c(Cl)cc12 | -4.4 | -25.2 | -11.3 | -3.8 | . | -0.6 | . | . | . | . | .
Clc1ccccc1Nc1ncnc(-n2cccc2)n1 | 0.0 | 23.8 | 81.5* | 64.0* | 18.0 | 71.6* | 67.1* | 68.0* | 91.1* | 59.6* | 48.0
O=C1N(c2nncs2)CCN1[N+](=O)[O-] | -10.2 | 13.1 | -4.5 | -2.6 | -2.6 | 1.5 | . | . | . | . | .
CC[C@@H](O)C[C@H]1CCC[C@@]2(C[C@@H]3OC(=O)/C=C/[C@@](C)(O)[C@@H](O)[C@H](C)[C@@H](O)[C@H](OC4CCC(N(C)C)C(C)O4)[C@@H](O)[C@](C)(O)CCCCC/C=C/[C@@H]4CC(C)(C)O[C@@]4(O)C[C@H](O2)[C@H]3C)O1 (stereo partly drawn) | 21.2 | 28.1 | . | . | . | . | . | . | . | . | .
CCCCCCn1c(N)c(C(=O)NCCN2CCOCC2)c2nc3ccccc3nc21 | -14.4 | -432.1 | 35.9 | 7.2 | 13.1 | 21.9 | . | . | . | . | .
CC(C)CCOC(=O)c1c(N)n(CC2CCCO2)c2nc3ccccc3nc12 (stereo not drawn) | -19.0 | i | 6.8 | -0.8 | 7.5 | 9.0 | . | . | . | . | .
COc1ccc2c(c1)CC1(CN2C)C(=O)NC(=O)N(CCc2ccccc2)C1=O (stereo not drawn) | -1.9 | 9.7 | -11.5 | -5.6 | -25.7 | 8.5 | . | . | . | . | .
NNCc1cccc(O)c1 | 6.1 | 6.9 | 81.4* | 72.5* | 1.9 | 56.4* | 18.5 | 20.4 | 55.1* | 51.8* | 73.0*
CN(C)C(=O)Oc1ccc(-c2cn3cc(Cl)ccc3n2)cc1 | 76.0* | -190.1 | -0.9 | 90.5* | 53.5* | 94.0* | -23.6 | 93.3* | 101.7* | 97.1* | 44.3
CCCCCn1c(N)c(C(=O)NCc2cccs2)c2nc3ccccc3nc21 | . | . | 79.6* | 84.1* | -4.1 | 39.8 | 12.1 | 14.4 | 7.5 | -1.9 | -3.7
